Experimental data from PubChem BioAssay (NCI).
Compounds without any hit were thinned out: in the full panel of roughly 79,000, 15% have a hit. Values without a mark were called inactive. Calls of active or inactive are those of the source. Cut-off read from the data, not from the text of the source: active = growth inhibition above about 70%; inactive = the rest.

Assay: NCI Yeast Anticancer Drug Screen. Data for the bub3 strain (AID 167)
Conditions: S. cerevisiae bub3 mutant strain, active compounds read high
Description: Growth inhibition of yeast strains with defined genetic alterations is measured as a screen for potential anti-cancer activity. Selected strains with alterations in DNA damage repair or cell cycle control were exposed to compounds and growth inhibition was measured relative to vehicle treated controls. The strain used in this assay is bub3

[1] = at 5.0 µM (retest, dose inferred, filed as 0.5)
[2] = at 50.0 µM (retest, dose inferred, filed as 5.0)

CCCCCCCN=C(N)c1ccc(C(=O)OCc2ccccc2)cc1
growth inhibition [1]: 0% | growth inhibition [2]: 77% (active) | growth inhibition (at 50.0 µM): 99.4% (active)

Cc1c2ccccc2c(CSC(=N)N)c2ccccc12
growth inhibition [1]: 7% | growth inhibition [2]: 99% (active) | growth inhibition (at 50.0 µM): 99.4% (active)

COc1ccccc1OC(=O)Oc1ccccc1OC
growth inhibition [1]: 1% | growth inhibition [2]: 9% | growth inhibition (at 50.0 µM): 57.8%

Cc1ccc2c(c1)C(=O)N(CC[P+](c1ccccc1)(c1ccccc1)c1ccccc1)C2=O
growth inhibition [1]: 84% (active) | growth inhibition [2]: 90% (active) | growth inhibition (at 50.0 µM): 66.7%

Cc1nc(Nc2c(C)cccc2C)c2c(C)c[nH]c2n1
growth inhibition [1]: -4% | growth inhibition [2]: -2% | growth inhibition (at 50.0 µM): 75.5% (active)

CN(C)CCCNc1ccc(O)c2sc3ccccc3c(=O)c12
growth inhibition [1]: 5% | growth inhibition [2]: 25% | growth inhibition (at 50.0 µM): 24.4%

COC(=O)C12Oc3ccc(-c4ccc5c(c4O)C(O)=C4C(=O)CC(C)C(O)C4(C(=O)OC)O5)c(O)c3C(O)=C1C(=O)CC(C)C2O (configuration not stated)
growth inhibition [1]: 53% | growth inhibition [2]: 97% (active) | growth inhibition (at 50.0 µM): 94.1% (active)

c1ccc(CN2CCc3[nH]c4ccccc4c3C2)cc1
growth inhibition [1]: 1% | growth inhibition [2]: 6% | growth inhibition (at 50.0 µM): -2.45%

O=C(NCCN1CCN2Cc3[nH]c4ccccc4c3CC2C1)c1ccc(Cl)cc1 (configuration not stated)
growth inhibition [1]: 26% | growth inhibition [2]: 53% | growth inhibition (at 50.0 µM): 50.5%

CCc1nc(N)nc(N)c1-c1ccc(NCCN)c([N+](=O)[O-])c1
growth inhibition [1]: 2% | growth inhibition [2]: -28% | growth inhibition (at 50.0 µM): 98% (active)

CCCCCC/C=C\CCCCCCCCCC1=C(CN2CCN(C)CC2)C(=O)C=C(OC)C1=O
growth inhibition [1]: 99% (active) | growth inhibition [2]: 98% (active) | growth inhibition (at 50.0 µM): 91% (active)

S=C(N/N=C1\C=Cc2ccccc2C1)N/N=C1\C=Cc2ccccc2C1
growth inhibition [1]: -3% | growth inhibition [2]: 36% | growth inhibition (at 50.0 µM): 62.4%

Cc1cc(N/N=C/c2cccc3ccccc23)c2cc3c(cc2n1)OCO3
growth inhibition [1]: -3% | growth inhibition [2]: 75% (active) | growth inhibition (at 50.0 µM): 99.2% (active)

CCOc1c(Br)cc(Br)cc1/C=N/NS(=O)(=O)c1ccc(C)cc1
growth inhibition [1]: 45% | growth inhibition [2]: 85% (active) | growth inhibition (at 50.0 µM): 72.2% (active)
